Assays:
Assay in all cases: DAPPL (digital affinity profiling via proximity ligation, sequencing); 10 mM Tris-HCl pH 7.5, 50 mM NaCl, 1 mM DTT, 4% glycerol, room temperature, 30 min; GST-TFs on glutathione beads, 16-mer random dsDNA library, 0.1% formaldehyde crosslink after washing; high values mean tight binding
Conditions in all cases: protein: recombinant; tags: N-terminal GST; dsDNA, one strand shown
FLI1 = target: T1, FLI1 (Homo sapiens, UniProt Q01543 1-452)
T1 sequence: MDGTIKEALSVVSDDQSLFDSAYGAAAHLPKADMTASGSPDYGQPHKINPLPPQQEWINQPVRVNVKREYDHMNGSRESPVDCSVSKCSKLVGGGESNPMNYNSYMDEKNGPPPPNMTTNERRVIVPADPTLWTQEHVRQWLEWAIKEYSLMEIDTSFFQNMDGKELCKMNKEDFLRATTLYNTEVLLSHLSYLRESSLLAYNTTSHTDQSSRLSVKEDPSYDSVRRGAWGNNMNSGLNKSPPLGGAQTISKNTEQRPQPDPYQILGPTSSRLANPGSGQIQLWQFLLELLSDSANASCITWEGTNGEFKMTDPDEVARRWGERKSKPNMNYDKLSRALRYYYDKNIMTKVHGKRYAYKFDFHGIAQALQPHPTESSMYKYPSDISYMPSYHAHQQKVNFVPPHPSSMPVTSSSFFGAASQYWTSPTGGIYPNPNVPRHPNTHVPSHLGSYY
Outline: (§1)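 After expression in yeast as GST fusions, human transcription factors were bound to glutathione beads, DNA-barcoded and mixed with a tag-only sample. The pools were incubated with 200 nmole of a 16-mer random double-stranded DNA library in Tris/NaCl/DTT/glycerol buffer (30 min, room temperature), washed and crosslinked with 0.1% formaldehyde. Proximity ligation with BsaI/T4 ligase ran for 1 h at 37 °C, before PCR amplification and sequencing on an Illumina NextSeq500. Binding signal is a hexamer's read frequency for a factor divided by its frequency for the tag-only sample.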

ELK1 = target: T2, ELK1 (Homo sapiens, UniProt P19419 1-428)
T2 sequence: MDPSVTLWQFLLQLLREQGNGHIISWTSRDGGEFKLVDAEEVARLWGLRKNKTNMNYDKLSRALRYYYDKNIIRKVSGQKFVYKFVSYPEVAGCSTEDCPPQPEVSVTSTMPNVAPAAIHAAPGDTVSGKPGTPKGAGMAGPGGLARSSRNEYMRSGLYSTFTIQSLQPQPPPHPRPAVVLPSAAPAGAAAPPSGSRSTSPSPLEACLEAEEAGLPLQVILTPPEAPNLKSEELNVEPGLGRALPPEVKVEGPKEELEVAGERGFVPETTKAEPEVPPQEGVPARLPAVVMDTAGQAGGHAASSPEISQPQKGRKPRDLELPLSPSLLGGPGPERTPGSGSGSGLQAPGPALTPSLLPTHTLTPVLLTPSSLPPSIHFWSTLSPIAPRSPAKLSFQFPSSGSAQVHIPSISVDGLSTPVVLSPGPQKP
Outline: as §1

GABPA = target: T3, GABPA (Homo sapiens, UniProt Q06546 1-454)
T3 sequence: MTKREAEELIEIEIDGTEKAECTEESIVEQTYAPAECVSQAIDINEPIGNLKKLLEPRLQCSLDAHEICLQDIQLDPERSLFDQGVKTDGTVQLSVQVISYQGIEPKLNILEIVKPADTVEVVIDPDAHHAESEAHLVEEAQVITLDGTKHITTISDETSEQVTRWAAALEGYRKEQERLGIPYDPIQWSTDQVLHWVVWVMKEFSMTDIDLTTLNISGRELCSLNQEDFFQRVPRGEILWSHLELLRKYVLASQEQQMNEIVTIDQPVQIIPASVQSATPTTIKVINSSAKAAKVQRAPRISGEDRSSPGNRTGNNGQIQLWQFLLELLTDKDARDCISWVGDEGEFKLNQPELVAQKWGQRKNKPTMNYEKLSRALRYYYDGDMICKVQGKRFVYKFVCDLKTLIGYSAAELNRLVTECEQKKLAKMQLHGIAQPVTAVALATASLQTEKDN
Outline: as §1

ERG = target: T4, ERG (Homo sapiens, UniProt P11308 1-479)
T4 sequence: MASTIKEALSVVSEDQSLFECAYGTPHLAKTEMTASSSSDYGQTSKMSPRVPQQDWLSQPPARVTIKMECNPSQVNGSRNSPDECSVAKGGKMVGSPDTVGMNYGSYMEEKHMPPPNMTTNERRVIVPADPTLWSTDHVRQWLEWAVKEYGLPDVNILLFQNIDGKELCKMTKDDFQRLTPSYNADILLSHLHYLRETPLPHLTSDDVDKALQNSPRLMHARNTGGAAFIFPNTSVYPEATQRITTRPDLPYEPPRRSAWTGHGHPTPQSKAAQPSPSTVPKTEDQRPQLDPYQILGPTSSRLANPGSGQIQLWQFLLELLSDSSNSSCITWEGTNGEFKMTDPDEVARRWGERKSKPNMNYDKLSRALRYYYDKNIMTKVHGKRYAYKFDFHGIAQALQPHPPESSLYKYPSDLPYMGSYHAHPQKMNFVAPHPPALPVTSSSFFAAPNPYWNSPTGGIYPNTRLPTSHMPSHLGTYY
Outline: as §1

ELF1 = ELF1 (Homo sapiens, UniProt P32519 1-619)
Sequence of ELF1 (P32519 whole entry): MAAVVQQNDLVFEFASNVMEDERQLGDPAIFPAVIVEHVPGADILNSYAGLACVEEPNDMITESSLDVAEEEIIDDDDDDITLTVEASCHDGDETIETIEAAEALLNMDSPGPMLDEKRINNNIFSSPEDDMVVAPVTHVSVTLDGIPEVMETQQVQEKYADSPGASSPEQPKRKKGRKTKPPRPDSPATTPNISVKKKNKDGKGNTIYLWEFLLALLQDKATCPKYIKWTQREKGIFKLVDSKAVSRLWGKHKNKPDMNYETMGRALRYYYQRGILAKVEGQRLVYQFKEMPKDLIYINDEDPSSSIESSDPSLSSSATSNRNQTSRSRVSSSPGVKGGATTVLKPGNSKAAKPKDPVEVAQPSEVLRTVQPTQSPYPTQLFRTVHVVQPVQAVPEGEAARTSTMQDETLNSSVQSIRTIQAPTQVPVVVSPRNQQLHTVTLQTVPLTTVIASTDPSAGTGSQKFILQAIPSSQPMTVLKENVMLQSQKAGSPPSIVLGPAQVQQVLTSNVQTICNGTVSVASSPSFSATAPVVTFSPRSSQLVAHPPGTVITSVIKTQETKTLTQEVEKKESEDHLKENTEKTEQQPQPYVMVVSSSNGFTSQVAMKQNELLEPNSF
Outline: as §1

EHF = target: T5, EHF (Homo sapiens, UniProt Q9NZC4 1-300)
T5 sequence: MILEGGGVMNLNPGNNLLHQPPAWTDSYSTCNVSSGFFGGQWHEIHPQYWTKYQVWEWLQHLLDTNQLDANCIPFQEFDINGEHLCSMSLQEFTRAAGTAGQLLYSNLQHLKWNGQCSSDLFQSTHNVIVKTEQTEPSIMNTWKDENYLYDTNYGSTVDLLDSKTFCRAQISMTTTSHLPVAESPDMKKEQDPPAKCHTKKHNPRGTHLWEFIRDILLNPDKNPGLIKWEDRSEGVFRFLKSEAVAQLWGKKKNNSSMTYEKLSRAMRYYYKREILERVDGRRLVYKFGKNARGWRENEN
Outline: as §1

SPI1 = SPI1 (Homo sapiens, UniProt P17947 1-270)
Outline: as §1

SPIB = SPIB (Homo sapiens, UniProt Q01892 1-262)
Sequence of SPIB (Q01892 whole entry): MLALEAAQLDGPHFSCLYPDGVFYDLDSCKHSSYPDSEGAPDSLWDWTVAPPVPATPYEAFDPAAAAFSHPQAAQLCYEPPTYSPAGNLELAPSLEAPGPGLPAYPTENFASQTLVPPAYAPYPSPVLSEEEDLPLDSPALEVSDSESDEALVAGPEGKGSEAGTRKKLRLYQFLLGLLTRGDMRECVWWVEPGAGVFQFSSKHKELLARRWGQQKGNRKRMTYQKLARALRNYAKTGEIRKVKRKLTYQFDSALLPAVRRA
Outline: as §1

ELK3 = target: T6, ELK3 (Homo sapiens, UniProt P41970 1-407)
T6 sequence: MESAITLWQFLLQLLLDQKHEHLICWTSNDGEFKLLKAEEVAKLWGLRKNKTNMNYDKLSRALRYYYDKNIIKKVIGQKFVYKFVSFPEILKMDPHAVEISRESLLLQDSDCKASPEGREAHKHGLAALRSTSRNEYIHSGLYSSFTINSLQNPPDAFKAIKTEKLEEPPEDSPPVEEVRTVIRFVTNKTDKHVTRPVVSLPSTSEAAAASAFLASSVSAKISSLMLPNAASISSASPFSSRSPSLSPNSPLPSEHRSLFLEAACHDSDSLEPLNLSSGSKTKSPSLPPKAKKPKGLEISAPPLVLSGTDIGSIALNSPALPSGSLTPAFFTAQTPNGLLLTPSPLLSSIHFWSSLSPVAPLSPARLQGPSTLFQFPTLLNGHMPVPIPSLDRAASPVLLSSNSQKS
Outline: as §1

| Sequence | binding signal (FLI1) | binding signal (ELK1) | binding signal (GABPA) | binding signal (ERG) | binding signal (ELF1) | binding signal (EHF) | binding signal (SPI1) | binding signal (SPIB) | binding signal (ELK3) |
| --- | --- | --- | --- | --- | --- | --- | --- | --- | --- |
| ATTACA | 1.14 fold enrichment (6-mer frequency, TF over GST control) | 1.13 fold enrichment (6-mer frequency, TF over GST control) | 1.06 fold enrichment (6-mer frequency, TF over GST control) | 1.12 fold enrichment (6-mer frequency, TF over GST control) | 1.1 fold enrichment (6-mer frequency, TF over GST control) | 1.12 fold enrichment (6-mer frequency, TF over GST control) | 1.08 fold enrichment (6-mer frequency, TF over GST control) | 1.15 fold enrichment (6-mer frequency, TF over GST control) | 1.11 fold enrichment (6-mer frequency, TF over GST control) |
| CTATGC | 1.41 fold enrichment (6-mer frequency, TF over GST control) | 1.56 fold enrichment (6-mer frequency, TF over GST control) | 1.53 fold enrichment (6-mer frequency, TF over GST control) | 1.39 fold enrichment (6-mer frequency, TF over GST control) | 1.47 fold enrichment (6-mer frequency, TF over GST control) | 1.31 fold enrichment (6-mer frequency, TF over GST control) | 1.38 fold enrichment (6-mer frequency, TF over GST control) | 1.48 fold enrichment (6-mer frequency, TF over GST control) | 1.4 fold enrichment (6-mer frequency, TF over GST control) |
| TGTTTC | 1.91 fold enrichment (6-mer frequency, TF over GST control) | 1.85 fold enrichment (6-mer frequency, TF over GST control) | 1.59 fold enrichment (6-mer frequency, TF over GST control) | 1.97 fold enrichment (6-mer frequency, TF over GST control) | 1.8 fold enrichment (6-mer frequency, TF over GST control) | 1.79 fold enrichment (6-mer frequency, TF over GST control) | 1.69 fold enrichment (6-mer frequency, TF over GST control) | 1.74 fold enrichment (6-mer frequency, TF over GST control) | 1.61 fold enrichment (6-mer frequency, TF over GST control) |
| TCGCCC | 1.34 fold enrichment (6-mer frequency, TF over GST control) | 1.4 fold enrichment (6-mer frequency, TF over GST control) | 1.3 fold enrichment (6-mer frequency, TF over GST control) | 1.27 fold enrichment (6-mer frequency, TF over GST control) | 1.31 fold enrichment (6-mer frequency, TF over GST control) | 1.27 fold enrichment (6-mer frequency, TF over GST control) | 1.29 fold enrichment (6-mer frequency, TF over GST control) | 1.25 fold enrichment (6-mer frequency, TF over GST control) | 1.27 fold enrichment (6-mer frequency, TF over GST control) |
| GCTTTC | 1.27 fold enrichment (6-mer frequency, TF over GST control) | 1.22 fold enrichment (6-mer frequency, TF over GST control) | 1.3 fold enrichment (6-mer frequency, TF over GST control) | 1.28 fold enrichment (6-mer frequency, TF over GST control) | 1.32 fold enrichment (6-mer frequency, TF over GST control) | 1.34 fold enrichment (6-mer frequency, TF over GST control) | 1.28 fold enrichment (6-mer frequency, TF over GST control) | 1.27 fold enrichment (6-mer frequency, TF over GST control) | 1.38 fold enrichment (6-mer frequency, TF over GST control) |
| AACTCC | 1.47 fold enrichment (6-mer frequency, TF over GST control) | 1.29 fold enrichment (6-mer frequency, TF over GST control) | 1.39 fold enrichment (6-mer frequency, TF over GST control) | 1.32 fold enrichment (6-mer frequency, TF over GST control) | 1.35 fold enrichment (6-mer frequency, TF over GST control) | 1.3 fold enrichment (6-mer frequency, TF over GST control) | 1.34 fold enrichment (6-mer frequency, TF over GST control) | 1.32 fold enrichment (6-mer frequency, TF over GST control) | 1.38 fold enrichment (6-mer frequency, TF over GST control) |
| CTAAGA | 1.21 fold enrichment (6-mer frequency, TF over GST control) | 1.22 fold enrichment (6-mer frequency, TF over GST control) | 1.16 fold enrichment (6-mer frequency, TF over GST control) | 1.17 fold enrichment (6-mer frequency, TF over GST control) | 1.18 fold enrichment (6-mer frequency, TF over GST control) | 1.26 fold enrichment (6-mer frequency, TF over GST control) | 1.15 fold enrichment (6-mer frequency, TF over GST control) | 1.24 fold enrichment (6-mer frequency, TF over GST control) | 1.18 fold enrichment (6-mer frequency, TF over GST control) |

— paper PMC7862700, “An all-to-all approach to the identification of sequence-specific readers for epigenetic DNA modifications on cytosine”
